Reference: PubChem BioAssay (NCI)
About 79,000 compounds went through this panel and 15% of them were active in at least one assay; those are over-represented in the sample as a whole. Calls of active or inactive are those of the source. Cut-off read from the data, not from the text of the source: active = growth inhibition above about 70%; inactive = the rest.

Legend:
[1] = NCI Yeast Anticancer Drug Screen. Data for the rad50 strain (AID 155);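 note: 0% = growth of vehicle-only cultures of the same strain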; conditions: S. cerevisiae rad50 strain growth inhibition; at 50.0 µM; active compounds read high
In short: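 Vehicle-treated cultures provide the reference for the growth inhibition reported for compound-exposed, repair-deficient yeast.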

[2] = NCI Yeast Anticancer Drug Screen. Data for the mec2-1 strain (AID 157); conditions: S. cerevisiae mec2-1 strain, at 50.0 µM, active compounds read high
In short: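 Each compound was tested on mec2-1 yeast, a strain altered in DNA damage repair or cell cycle control. Growth inhibition is reported relative to vehicle.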

[3] = NCI Yeast Anticancer Drug Screen. Data for the sgs1 mgt1 strain (AID 161);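 note: 0% = growth of cultures given vehicle only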; conditions: S. cerevisiae sgs1 mgt1 strain, at 50.0 µM, active compounds read high
In short: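 Read-out: growth inhibition vs vehicle controls. Cells: mutant yeast strain deficient in DNA damage repair.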

[4] = NCI Yeast Anticancer Drug Screen. Data for the bub3 strain (AID 167); conditions: S. cerevisiae bub3 mutant strain, at 50.0 µM, active compounds read high
In short: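 Mutant yeast screening strain plus compound; vehicle-treated cultures serve as the 0% inhibition reference.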

[5] = NCI Yeast Anticancer Drug Screen. Data for the mlh1 rad18 strain (AID 175); conditions: S. cerevisiae mlh1 rad18 strain growth inhibition; at 50.0 µM; active compounds read high
In short: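 Inhibition values reflect reduced growth of mutant yeast versus vehicle-treated controls following compound exposure; the mutations affect DNA damage repair.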

[6] = NCI Yeast Anticancer Drug Screen. Data for the cln2 rad14 strain (AID 165);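 note: 0% = growth equal to vehicle treated cultures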; conditions: S. cerevisiae cln2 rad14 strain, at 50.0 µM, active compounds read high
In short: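 Test compounds were added to cln2 rad14 yeast cultures; inhibition of growth was then determined by comparison with vehicle treatment.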

Measured: growth inhibition

CCCCCCCCCc1ccc(OC(C)=O)cc1
active: [1] 99.3% | [2] 97.2% | [4] 94.2% | [5] 98.4%
inactive: [3] 42.2%

COC(=O)c1ccc([N+](=O)[O-])c(C)c1
inactive: [1] -33.2% | [2] -30.9% | [3] -50.2% | [4] -25.1% | [5] -27.6%

O=C(NCc1ccccc1)c1cccc([N+](=O)[O-])c1
inactive: [1] 5.05% | [2] 18.1% | [3] 19.9% | [4] 22.9% | [5] 15.6%

CCC(C)C1CCC(O)CC1 (configuration not stated)
inactive: [1] 30.8% | [2] 9.55% | [3] 9.15% | [4] 24.2% | [5] 18.9%

C=C(C)COc1ccc(C(C)(C)C)cc1
inactive: [1] 18.1% | [2] 16.7% | [3] 11.1% | [4] 17.6% | [5] 12%

CC(=O)Nc1ccc(/C=C2\SC(=S)N(/C=C(\C(C)=O)C(N)=O)C2=O)cc1
inactive: [1] -52% | [2] -7.4% | [3] -37.6% | [4] -5% | [5] -11.2%

Clc1ccc(C(SCc2ccccc2)SCc2ccccc2)cc1
inactive: [1] -41.4% | [2] -46.8% | [3] -15.6% | [4] -10% | [5] -20.1%

O=C(c1ccc(Cl)cc1)N1CCCCC1
inactive: [1] 1.05% | [2] 2.85% | [6] -0.65% | [4] -7.15% | [5] -5.8%

CC(C)N1CC(=O)N2CSCC2C1=O (configuration not stated)
inactive: [1] 14.1% | [2] 8.3% | [3] 9.8% | [4] 13.1% | [5] 3.25%

Nc1ccc(F)c(Cl)c1F
inactive: [1] -11% | [2] -7.8% | [3] -14.3% | [4] -1.75% | [5] -1.8%

CC1CCC(C)(C)c2ccccc21 (configuration not stated)
inactive: [1] 2.65% | [2] -7.25% | [3] -2.5% | [6] -2.5% | [5] 2.3%

COc1cc(C(=O)NC(=S)NCc2ccncc2)cc(OC)c1OC
inactive: [1] 9.6% | [2] 4.75% | [3] -4.65% | [4] 34.2% | [5] 19.7%

Nc1cc(F)ccc1[N+](=O)[O-]
inactive: [1] -13.2% | [2] -0.1% | [3] -18.1% | [4] -8.75% | [5] -5%

Cc1ccc(Cc2ccc(C)cc2)cc1
inactive: [1] -30.2% | [2] -34.2% | [3] -30.3% | [4] -4.6% | [5] -8.2%

c1ccc(-c2ccc3ccccc3c2)cc1
inactive: [2] -6.65% | [3] -3.3% | [6] -2.65% | [4] -0.8% | [5] -14.2%

CC1CCC(C(C)(C)[N+](C)(C)C)CC1 (configuration not stated)
inactive: [1] 40.2% | [3] 23.9% | [6] 10.6% | [4] 47.2% | [5] 36.4%

O=C(O)Cc1ccc(Cl)cc1
inactive: [1] 22.2% | [3] 29% | [6] 3.65% | [4] -25.2% | [5] 0%

O=C(O)c1cccc(-n2ncc(Cl)c(Cl)c2=O)c1
inactive: [1] 8.4% | [3] 19.2% | [6] 19% | [4] 21.4% | [5] 19.6%

Cc1[nH]n(-c2ccccc2)c(=O)c1C=NC(=S)C(N)=S
inactive: [1] -24.4% | [3] -20.4% | [4] -54.4% | [5] -20.5%

C=CCC(OC(C)=O)c1ccc(C(C)C)cc1 (configuration not stated)
inactive: [1] 4% | [3] -23.4% | [6] -55.1% | [4] -0.5% | [5] 5.45%

CCN(C(=O)Nc1ccccc1Cl)c1ccccc1
inactive: [1] 8.75% | [3] 8.8% | [6] 2.95% | [4] 7.8% | [5] 11.6%

CC(=O)Nc1ccc(C(=O)c2ccc(S(=O)(=O)Nc3ccccc3)cc2)cc1
inactive: [1] 6.5% | [3] 5.55% | [6] 16.9% | [4] 6.05% | [5] -14.4%

COC(=O)Cc1cc(COC(C)=O)ccc1C
inactive: [1] 0.05% | [3] -0.7% | [6] -57% | [4] -17.2% | [5] -7.8%

Cc1[nH]c(=S)[nH]c(=O)c1C
inactive: [1] -5.1% | [3] -35.6% | [4] -34.4% | [5] -1.7%

COCC(N)=O
inactive: [1] 31.2% | [6] -5.1% | [4] 5.2% | [5] 13.8%

O=C(OC1CCCC1)c1ccccc1Cl
inactive: [1] 23.9% | [3] 3.75% | [6] -21.7% | [4] -2.3% | [5] 23.2%

ClCC(Cl)[C@@H]1CC2C=CC1C2 (some centres not stated)
inactive: [1] 2.85% | [3] 10.3% | [6] 15.6% | [4] 11.2% | [5] -6.1%

Cc1ccnc(Nc2nc3ccccc3[nH]2)n1
inactive: [1] 7.1% | [3] 4.5% | [6] 14.1% | [4] 8.6% | [5] 8.85%

CC(=O)NC(O)C(Cl)Cl (configuration not stated)
inactive: [1] -14.7% | [3] -6.95% | [6] -23.3% | [4] -5.7% | [5] -14.2%

CS(=O)(=O)c1ccc(/C=C\C(=O)O)cc1
inactive: [1] 19.6% | [3] 9% | [6] -8.4% | [4] -3.7% | [5] 19.2%

O=c1cc(C(F)(F)F)[nH]c(=S)[nH]1
inactive: [1] -21.9% | [3] -15.8% | [6] -20.9% | [4] -24.8% | [5] -26.2%

CC(C)N(C(=O)c1ccccc1)C(C)C
inactive: [1] 20.2% | [3] 29.4% | [6] -20.1% | [4] -7.35% | [5] 2.35%

O=C(O)C1CCCN1C(=O)OCc1ccccc1 (configuration not stated)
inactive: [1] -23.4% | [3] -17.9% | [6] -2.45% | [4] -22.9% | [5] -8.9%

Cc1ccc(S(=O)(=O)Oc2ccc3sc4c(CO)ccc(NCCN(C)C)c4c(=O)c3c2)cc1
inactive: [1] 6.05% | [3] 12.2% | [4] 22.4% | [5] 1.55%

O=C(O)CSCC(=O)Nc1cc(C(F)(F)F)ccc1Cl
inactive: [1] -28.1% | [3] -25.8% | [6] -22.9% | [4] -11.3% | [5] -11.2%

CSc1nsc(N)n1
inactive: [1] -13.3% | [3] -4.2% | [6] -26.9% | [5] 20.7%

Cc1ccc(C)c(CN(C)C)c1O
inactive: [1] -0.8% | [6] 25.1% | [4] -11.1% | [5] 22.9%

O=C(O)c1cc(I)ccc1O
inactive: [1] -6.65% | [3] -1.25% | [4] -12.7% | [5] 26.9%

O=Cc1ccc(Cl)c(Cl)c1
inactive: [1] -3.55% | [3] -18.8% | [6] -16.9% | [4] -5.85% | [5] -23.1%

Nc1c(Br)cc(O)c2c1C(=O)c1ccccc1C2=O
inactive: [1] -11.6% | [3] 8.55% | [6] 7% | [4] 26.9% | [5] 10.5%

CCOC(=O)CNC
inactive: [1] 3.55% | [3] -12.7% | [6] -4.5% | [4] 10.3% | [5] -10.9%

CCCCCC/C=C\CCCCCCCCCc1cc(O)cc(OC)c1O
inactive: [1] -8.55% | [3] -5.65% | [6] -9.8% | [5] 13.2%

Nc1ccc2ccccc2c1-c1c(N)ccc2ccccc12
inactive: [1] 14.8% | [3] -2.05% | [6] 1.1% | [4] 0.75% | [5] -2.65%

CCOS(=O)(=O)c1ccc([N+](=O)[O-])cc1
inactive: [1] 7.35% | [3] 4.5% | [6] 5.15% | [4] 5.2% | [5] 5.8%

Nc1cccc2cccc(O)c12
inactive: [1] 40.1% | [3] -17.5% | [6] -10.8% | [4] 41.4% | [5] 43.5%

Oc1cccc(CNC2CCCCC2)c1
inactive: [1] 3.5% | [3] -0.6% | [6] 10.2% | [4] -22.4% | [5] 9.15%

COC1C(=O)CCC2(CO2)C1(O)C1(C)OC1CCC(C)C (configuration not stated)
inactive: [1] -27.1% | [3] -18.5% | [6] -3.85% | [4] -16.1% | [5] -4.55%

Cc1cccc(-[n+]2noc(N)n2)c1
inactive: [1] 29.1% | [3] 2.25% | [6] -3.35% | [4] 1.95% | [5] 40.6%

CCCCOC(=O)c1ccc(NC(=O)CCl)cc1
inactive: [2] 18.8% | [3] 43.1% | [6] 12.5% | [4] 13.8% | [5] 43.4%

O=c1nc(Nc2cccc(Cl)c2)oc2cc(Cl)oc(=O)c12
inactive: [1] 32.5% | [3] 51.8% | [6] 19.6% | [4] 36.5% | [5] 42.6%

CC(=O)C1C(=O)C(=O)N(c2cccc([N+](=O)[O-])c2)C1=O (configuration not stated)
inactive: [1] -40% | [3] -8.75% | [6] -9.3% | [4] -23.4% | [5] -54.3%
